Pf growth 96h: inhibits malaria parasite growth, 96 h. 320,000 compounds, 6.9% hits. Potency, µM (top dose mostly 28.7 µM), for inactives: at the highest dose activity change, negative = inhibition, most hits filed as inhibitors. P. falciparum luciferase reporter growth, 96 h. AID 504834; also: % is scaled to controls: 0 for no effect and ±100 for the full control effect
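Readout is luminescence from an integrated firefly luciferase in P. falciparum. Red cells, 2% hematocrit and 0.05% parasitemia final, were cultured with compound through two parasite generations (96 hours) at 37 C, 5% CO2.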
Pf growth 48h: inhibits P. falciparum growth in the first generation, 48 h; P. falciparum luciferase growth in erythrocytes, 48 h; Potency, µM (series often up to 28.7 µM), for inactives: at the highest dose activity change, negative = inhibition, usual class: inhibitors; 310,000 compounds, 5.9% hits; also: % is scaled to controls: 0 for no effect and ±100 for the full control effect
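Firefly luciferase activity from engineered P. falciparum reports growth; inhibitors lower the luminescent signal. Cultures contained 2% hematocrit erythrocytes at 0.1% final parasitemia.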
NS1 inh: influenza NS1 inhibition; Potency, µM (doses to about 46.1 µM), for inactives: top-dose activity, positive = more growth; 270,000 compounds, 0.4% hits; calls by dose curve; also: actives are rising curves; nearly all actives have a fitted effect of over 50% in size
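Recovery from NS1-induced slow growth read by OD600 in budding yeast switched to galactose assay medium (pH 6.0, -URA) at 1:100 dilution. Compound 23 nl per well; the matching strain lacking NS1 serves as control.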
SARS PLpro yeast: SARS-CoV PLP inhibition in yeast. Potency, µM (doses to about 32.9 µM), for inactives: at the highest dose activity, positive = growth rescue, usual class: activators. S. cerevisiae expressing SARS-CoV PLpro, growth rescue. 330,000 compounds, 0.19% hits. AID 485353; calls by dose curve; also: 0% is about no effect; nearly all actives have a fitted effect of over 55% in size
RE007 growth inh: less growth of the S. pombe RE007 Vpr strain | Potency, µM (titrated, usually from 92.2 µM), inactives show at the top dose activity change, negative = less growth, usual class: inhibitors | 360,000 compounds, 0.21% hits | S. pombe RE007 Vpr strain, BacTiter-Glo ATP luminescence, 24 h | AID 651644; active = well fitted falling curve with a large enough effect; inconclusive = small, poorly fitted or top-dose-only effect; inactive = no such curve, though single readings can be large or run the other way; also: % is scaled to controls: 0 for no effect and ±100 for the full control effect; nearly all actives have a fitted effect of over 50% in size
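Fission yeast RE007 carrying one integrated HIV-1 vpr copy, seeded at OD 0.01 in PMG+AL medium with 23 nL pinned compound. Grown 24 h at 30 degrees; viability read by BacTiter-Glo luminescence after 5 min.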
Active calls of the source: *; ? = inconclusive; . = no result given; [ ] = dose if it differs, or a comment. The list is not random: actives were taken first. Their share in the collection is about 9.5%. Unless noted, calls follow the shape of the dose curve; as a rule, active = well fitted inhibition curve with a large enough effect; inconclusive = small, poorly fitted or top-dose-only effect, or another doubt; inactive = no such curve, though single readings can be large or run the other way. Potency is read from the fitted curve at half-maximal effect.

SMILES	Pf growth 96h	Pf growth 48h	NS1 inh	SARS PLpro yeast	RE007 growth inh
COc1cccc(-c2csc(N3CCN(C(=S)NCC(C)C)CC3)n2)c1	14.7µM*	13.1µM*	0.4%	29.6%	-7.6%
O=C(Nc1cccc(F)c1)Nc1cccc(Cl)c1	?	?	-95.7%	-21.1%	-6.9%
CCOC(=O)c1ccc(NC(=O)N2CCN(c3cccc(OC)c3)CC2)cc1	-2.5%	?	2.7%	-0.1%	-15.8%
O=C(Nc1ccc(-n2nncc2-c2ccco2)cc1)c1cccc(F)c1	?	-26.2%	-30.5%	1.9%	9.6%
O=S(=O)(c1ccc(Br)cc1)N1CCCN(Cc2ccccc2F)CC1	6.57µM*	40.1%	-21.8%	11.7%	-2.8%
CCc1[nH]nc2c1C1(CCN(C(=O)OCc3ccccc3)CC1)C(C#N)=C(N)O2	0.185µM*	-25.9%	-0.7%	-3.1%	4.2%
COc1ccc(-c2c(-c3ccc(C#N)cc3)oc(=O)c3cc(OC)c(OC)cc23)cc1	.	.	.	-9.2%	15.4%
CC(C)CNC(=O)c1c(N)n(/N=C/c2cccnc2)c2nc3ccccc3nc12	3.29µM*	6.5%	-8.2%	0.0%	.
CCOC(=O)c1c(C)nc(C)c2c(=O)oc3ccccc3c12	0.2%	68.1%	.	0.3%	-10.7%
Cc1ccc(CN(Cc2ccccc2)C(=S)NCC(=O)NCc2cccnc2)o1	-4.6%	11.7µM*	.	4.7%	3.6%
CC(C)c1ccc(NC(=O)C2CCC(CNC(=O)[C@@H]3Cc4ccccc4CN3)CC2)cc1 (stereo partly specified)	-4.8%	?	4.2%	-3.0%	19.9%
COC(=O)C1=C(c2cccc(OCc3ccccc3)c2)C[C@@H]2CC[C@H]1N2C(=O)NCCc1ccc(F)cc1	?	7.38µM*	.	-3.4%	5.1%
C=CCN1C(=O)/C(=C/c2ccc(OC)cc2)S/C1=N/c1nccs1	11.7µM*	12.2%	4.6%	-1.5%	2.7%
COc1ccc(OC)c(NC(=S)NCc2ccc(S(N)(=O)=O)cc2)c1	?	10.7%	4.4%	0.1%	8.2%
Cc1cc(/C=C2/NC(=O)NC2=O)c(C)n1-c1ccncc1	-1.9%	-1.4%	.	-0.6%	9.6%
O=C(CN1C(=O)/C(=C\c2ccccc2Cl)Oc2ccccc21)NCc1cccnc1	-36.8%	-13.1%	.	3.9%	11.8%
Cc1noc(C(=O)Nc2cc(Cl)ccc2O)c1Cl	18.7%	5.22µM*	-31.2%	-6.5%	-17.0%
CC(C)CN(C(=O)c1ccc(C(F)(F)F)cc1)c1c(N)n(CC(C)C)c(=O)[nH]c1=O	47.0%	5.2%	11.8%	6.9%	19.0%
C/C(=N/Nc1ccnc2cc(Cl)ccc12)c1ccc(O)cc1	0.294µM*	0.329µM*	.	4.2%	-29.7%
COc1ccc(S(=O)(=O)N2CCc3ccccc32)cc1C(=O)O	90.6%	1.2%	11.8%	-0.2%	-20.7%
CN1CCN(c2ccc([N+](=O)[O-])c(Sc3nncn3C)c2)CC1	?	-16.1%	5.0%	-0.4%	-3.9%
N#Cc1cc[n+](CC(=O)c2ccc(NC(=O)c3ccccc3)cc2)cc1	3.29µM*	4.15µM*	10.3%	-0.1%	6.6%
Cc1ccc(CNC(=O)C2CCN(S(=O)(=O)c3c(C)noc3/C=C/c3ccco3)CC2)cc1	6.57µM*	.	-10.1%	7.1%	4.4%
COc1ccc(S(=O)(=O)Nc2ncccn2)cc1	-13.7%	5.7%	5.0%	-0.9%	0.2%
COC(=O)c1cc(NC(=O)c2ccccc2)c(=O)oc1C	44.1%	0.0%	-6.9%	-7.6%	-23.4%
SMILES	Pf growth 96h	Pf growth 48h	NS1 inh	SARS PLpro yeast	RE007 growth inh
S=C(NCC1CCCO1)Nc1ccc(Nc2ccccc2)cc1 (stereo unspecified)	11.7µM*	-7.9%	-1.8%	-0.9%	-2.1%
CCCNC(=O)C1(C)CCN(C(=O)/C=C/c2ccccc2)C1 (stereo unspecified)	.	.	.	.	6.8%[18.4 µM]
Cc1cc(C)cc(OCC(=O)NNC(=O)c2ccccn2)c1	3.29µM*	5.22µM*	.	-2.0%	?
Cc1cc(-n2c(SCc3ccccc3F)nc3n[nH]c(C)c3c2=N)ccc1Cl	4.65µM*	?	.	0.7%	3.6%
COc1ccc(NC(=O)C2CCN(c3nc(-c4ccc(OC)cc4)no3)CC2)cc1	-4.1%	-15.5%	-7.7%	-1.7%	2.5%
Cc1cc(/C=C2/NC(=O)NC2=O)c(C)n1C	4.65µM*	12.8%	.	-0.8%	0.4%
CCC(Sc1nc2n[nH]c(C)c2c(=N)n1-c1ccc(C)c(Cl)c1)C(=O)N1CCOCC1 (stereo unspecified)	22.9%	13.1µM*	-35.6%	-0.1%	13.5%
Cc1ccc(C2C(C(=O)c3sc(C)nc3C)=C(O)C(=O)N2CCN(C)C)o1 (stereo unspecified)	5.86µM*	9.2%	1.8%	2.4%	11.2%
Cc1ccc(O)c(CNc2nc3ccccc3n2C(C)C)c1	15.4%	8.28µM*	3.3%	7.9%	-8.4%
COc1ccc(NC(=O)c2cc(-c3cccnc3)nc3c(C)c(C)ccc23)c(OC)c1	0.828µM*	?	7.7%	-0.7%	-4.2%
COc1ccc(N(C)S(=O)(=O)c2cccc(C(=O)N3CCN(c4ccccc4)CC3)c2)cc1	?	10.4µM*	.	-4.4%	2.4%
CCOc1ccc(OCCC(=O)N(CCOC)c2c(N)n(Cc3ccccc3)c(=O)[nH]c2=O)cc1	.	.	.	.	16.3%
CCN(CC)c1ccc(NC(=O)CCc2nnc3ccc(N4CCCC4)nn23)c(C)c1	?	11.7µM*	-9.8%	-0.8%	-6.4%
COCC(C)OC(=O)c1c(N)n(CC(C)C)c2nc3ccccc3nc12 (stereo unspecified)	.	11.7µM*	1.2%	5.5%	-4.4%
Cc1ccc(S(=O)(=O)N(C)c2ccccc2C(=O)N2CCCC2)cc1	?	-14.7%	8.5%	2.0%	4.4%
CC(C)CCNC(=O)c1c(N)n(Cc2ccc3c(c2)OCO3)c2nc3ccccc3nc12	11.7µM*	.	3.2%	-3.8%	-18.1%
CCn1c(SCC(=O)Nc2ccc(OC)cc2OC)nc2nc3c(cc2c1=O)COC(C)(C)C3	8.28µM*	?	2.0%	3.4%	2.7%
CCCNC(=O)c1ccc(N2CCC3(CC2)CC(c2cccc(Br)c2)=NO3)c([N+](=O)[O-])c1	6.57µM*	?	-30.7%	-5.8%	-18.1%
C=CCOc1ccc(C2C(C#N)=C(N)N(Nc3ccccc3)C3=C2C(=O)CC(C)(C)C3)cc1OC (stereo unspecified)	8.28µM*	8.28µM*	12.5%	0.8%	-3.5%
NS(=O)(=O)c1ccc(CCNC(=S)NC2CCCCC2)cc1	25.1%	0.4%	-4.9%	-0.4%	-0.5%
COC(=O)C1=C(c2cccc(OCc3ccccc3)c2)C[C@@H]2CC[C@H]1N2C	.	.	.	.	-23.2%
Cn1c(=O)c2c(-c3ccccc3)n(-c3cc([N+](=O)[O-])ccc3O)cc2n(C)c1=O	.	.	.	.	6.6%
